A short description of experiment [1]: ATG_AP_1_CIS: Attagene CIS-FACTORIAL HepG2 Assay for human Activator Protein 1 (AP-1) (AID 2282931). The following applies: HepG2 Attagene cis-factorial AP-1 reporter mRNA; actives raise or lower the signal. Put shortly: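 Transient MRTU transfection of HepG2 → 24 h chemical treatment → RNA isolation, RT-PCR, 6-FAM labelling, HpaI digest → capillary electrophoresis. Fit: bidirectional, DMSO negative control.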

A short description of experiment [2]: ATG_M_61_CIS: Attagene CIS-FACTORIAL HepG2 Assay for M61 Transcription Factor (Internal Marker) (AID 2282937). The following applies: HepG2 Attagene CIS-FACTORIAL M61 internal marker reporter; actives raise or lower the signal. Put shortly:
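Human liver HepG2, transient MRTU transfection (cis promoter elements), 24 h compound. Total RNA → oligo(dT) RT → PCR → FAM label → HpaI → CE. Internal background marker; bidirectional fitting, DMSO = baseline.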

Experiment [3] is described as follows: ATG_GRE_CIS: Attagene CIS-FACTORIAL HepG2 Assay for human Glucocorticoid Response Elements (GRE) (AID 2282947). To be noted: HepG2 GRE cis-reporter, Attagene multiplex mRNA; actives raise or lower the signal. The method in brief: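 Assay uses human hepatoma HepG2 cells transfected with cis-promoter reporter units, exposed 24 h. mRNA from reporters detected by RT-PCR plus capillary electrophoresis; DMSO serves as negative control and baseline.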

A short description of experiment [4]: ATG_ISRE_CIS: Attagene CIS-FACTORIAL HepG2 Assay for human Interferon Regulatory Factor 1 (IRF1) binding to an Interferon-Stimulated Response Element (ISRE) (AID 2282948). To be noted: HepG2 ISRE cis-reporter (Attagene), mRNA transcription readout; actives raise or lower the signal. Put shortly: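 Transfected HepG2 (multiple reporter transcription units, cis elements) dosed 24 h. RNA → oligo(dT) RT → PCR → 6-FAM primer extension → HpaI → CE. DMSO = negative control/baseline.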

Experiment [5] in a line: ATG_PBREM_CIS: Attagene CIS-FACTORIAL HepG2 Assay for human Phenobarbital-responsive Enhancer Module (PBREM) (AID 2282955). To be noted: HepG2 PBREM cis-reporter, Attagene multiplexed transcription; actives raise or lower the signal. The method in brief: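 Endogenous transcription factors in human liver HepG2 cells drive a PBREM cis-element reporter, whose transcript level after 24 h treatment is quantified by RT-PCR with capillary electrophoresis; activity fitted in both directions against DMSO.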

A short description of experiment [6]: ATG_TA_CIS: Attagene CIS-FACTORIAL HepG2 Assay for human TA Basal Promoter (AID 2282964). To be noted: HepG2 Attagene CIS-factorial TA basal promoter reporter; actives raise or lower the signal. The method in brief:
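Background internal-marker endpoint from a 52-component HepG2 cis-reporter panel. Cells treated 24 h; reporter transcripts quantified via RT-PCR and CE fluorescence against DMSO baseline.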

Experiment [7] in a line: ATG_M_06_TRANS: Attagene TRANS-FACTORIAL HepG2 Assay for M06 Transcription Factor (Internal Marker) (AID 2282983; active = hit-call score of the fitted dose curve at least 0.9, where 1 is the maximum). To be noted: HepG2 Attagene TRANS M06 internal marker reporter. The method in brief:
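HepG2 cells transiently transfected with multiplexed GAL4-UAS reporter transcription units; after 24 h compound exposure, reporter mRNA measured by RT-PCR, FAM-labelled primer extension, HpaI digestion and capillary electrophoresis. Gain-of-signal fitted versus DMSO baseline; background control readout.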

A short description of experiment [8]: ATG_NF_kB_CIS: Attagene CIS-FACTORIAL HepG2 Assay for human Nuclear Factor Kappa B (NF-kB) (AID 2282991). The following applies: HepG2 Attagene cis-factorial NF-kB reporter mRNA; actives raise or lower the signal. Put shortly:
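Transient MRTU transfection of human HepG2 liver cells → 24 h chemical exposure → total RNA, oligo(dT) RT → PCR, 6-FAM primer extension, HpaI digest 2 h 37 C → CE fragment analysis. Bidirectional fitting, DMSO negative control.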

The target in experiment [9] is human Peroxisome Proliferator-activated Receptor delta (PPARd), PPARD (gene 5467) (UniProt Q03181). Kind of experiment: ATG_PPARd_TRANS: Attagene TRANS-FACTORIAL HepG2 Assay for human Peroxisome Proliferator-activated Receptor delta (PPARd) (AID 2283002; active = hit-call score of the fitted dose curve at least 0.9, where 1 is the maximum). Put shortly: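 Cell-based TRANS reporter: HepG2, transient MRTU transfection, 24 h exposure. Readout = reporter mRNA (RT-PCR/CE, 6-FAM). Gain-of-signal fit vs DMSO control.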

The target in experiment [10] is Retinoic acid receptor RXR-alpha (Homo sapiens) (UniProt P19793). Put plainly: ATG_RXRa_TRANS: Attagene TRANS-FACTORIAL HepG2 Assay for human Retinoid X Receptor alpha (RXRa) (AID 2283012; active = hit-call score of the fitted dose curve at least 0.9, where 1 is the maximum). The method in brief: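 Cells (HepG2) carried transiently transfected GAL4-responsive reporter units. Following a 24 h chemical incubation, reporter mRNA induction was read via RT-PCR fragment analysis; DMSO served as negative control and baseline.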

Experiment [11] deals with human Retinoid X Receptor beta (RXRb), RXRB (gene 6257) (UniProt P28702). Kind of experiment: ATG_RXRb_TRANS: Attagene TRANS-FACTORIAL HepG2 Assay for human Retinoid X Receptor beta (RXRb) (AID 2283013; active = hit-call score of the fitted dose curve at least 0.9, where 1 is the maximum). The method in brief: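 Multiplexed TRANS reporter assay in HepG2; 24 h dosing; reporter mRNA by RT-PCR/CE fluorescence; gain-of-signal relative to DMSO.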
Experiment [12] in a line: TOX21_p53_BLA_p2_viability: Viability Assessment in the Tox21 HCT-116 p53 Agonism Beta-lactamase Assay, Phase 2 (AID 2283591; active = hit-call score of the fitted dose curve at least 0.9, where 1 is the maximum;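 note: compound exposure lasted 16 h at 37 °C; actives lower the ATP signal meaning cytotoxicity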). The method in brief:
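Cytotoxicity readout: CellTiter-Glo ATP luminescence, 30 min at room temperature, after the beta-lactamase read. Cells were HCT116 exposed 16 h at 37C to compounds pin-transferred at 217-fold dilution from DMSO stocks.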

Experiment [13] can be described thus: ATG_M_32_CIS: Attagene CIS-FACTORIAL HepG2 Assay for M32 Transcription Factor (Internal Marker) (AID 2282949).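 Note: background control marker of the multiplexed CIS panel rather than a real target.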 The following applies: HepG2 Attagene cis-factorial M32 reporter, mRNA; actives raise or lower the signal. Put shortly: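 Following 24 h chemical exposure of HepG2 cells transiently expressing cis-promoter reporter constructs, reporter transcript levels were determined by RT-PCR with fluorescent labelling and capillary electrophoresis, then fitted bidirectionally against DMSO.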

For experiment [14], the target named is Hypoxia-inducible factor 1-alpha (Homo sapiens) (UniProt Q16665). Put plainly: ATG_HIF1a_CIS: Attagene CIS-FACTORIAL HepG2 Assay for human Hypoxia Inducible Factor 1 (HIF1A) (AID 2282951). To be noted: HepG2 Attagene cis-factorial HIF1a reporter transcription; actives raise or lower the signal. The method in brief:
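Transient MRTU transfection of human HepG2 liver cells, 24 h compound treatment, then total RNA isolation, oligo(dT) reverse transcription, PCR amplification, fluorescent labelling and capillary electrophoresis of reporter fragments. Gain or loss relative to DMSO.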

In experiment [15] the target is Signal transducer and activator of transcription 3 (Homo sapiens) (UniProt P40763). Kind of experiment: ATG_STAT3_CIS: Attagene CIS-FACTORIAL HepG2 Assay for human Signal Transducer and Activator of Transcription 3 (STAT3) (AID 2282963). To be noted: HepG2, Attagene cis-factorial STAT3 reporter transcription; actives raise or lower the signal. Put shortly: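 After a 24 h compound incubation, total RNA from MRTU-transfected HepG2 cells was converted to cDNA and reporter sequences PCR-amplified, labelled and profiled by capillary electrophoresis. Gain and loss of signal were referenced to DMSO.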

Experiment [16] deals with Oxysterols receptor LXR-beta (Homo sapiens) (UniProt P55055). Put plainly: ATG_LXRb_TRANS: Attagene TRANS-FACTORIAL HepG2 Assay for human Liver X Receptor beta (LXRb) (AID 2282981; active = hit-call score of the fitted dose curve at least 0.9, where 1 is the maximum). To be noted: HepG2 Attagene TRANS GAL4-LXRb reporter, mRNA. The method in brief: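 Cells: HepG2, transiently transfected with GAL4-UAS reporter units plus LXRb-Gal4 fusion. Treatment: 24 h. Detection: reporter mRNA by RT-PCR, 6-FAM labelling, HpaI digestion, capillary electrophoresis.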

Experiment [17] concerns the target human Peroxisome Proliferator-activated Receptor alpha (PPARa), PPARA (gene 5465) (UniProt Q07869). Kind of experiment: ATG_PPARa_TRANS: Attagene TRANS-FACTORIAL HepG2 Assay for human Peroxisome Proliferator-activated Receptor alpha (PPARa) (AID 2283001; active = hit-call score of the fitted dose curve at least 0.9, where 1 is the maximum). Put shortly:
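Reporter transcripts from GAL4-UAS units in transfected HepG2 were quantified 24 h after dosing. Detection used reverse transcription, PCR, fluorescent primer extension and capillary electrophoresis, with DMSO as baseline.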

Experiment [18] has as its target Cellular tumor antigen p53 (Homo sapiens) (UniProt P04637). Put plainly: TOX21_p53_BLA_p5_ratio: Tox21 HCT-116 p53 Agonism Beta-lactamase Assay, Ratio, Phase 5 (AID 2283599; active = hit-call score of the fitted dose curve at least 0.9, where 1 is the maximum). Put shortly:
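Beta-lactamase reporter ratio (blue 460 nm over green 530 nm, 405 nm excitation) after 2 h CCF4-AM loading, in HCT-116 cells exposed 16 h at 37 C to compounds pinned at 217-fold dilution. Increases relative to DMSO baseline scored.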

The target is the same in experiment [19]. Kind of experiment: TOX21_p53_BLA_p3_ratio: Tox21 HCT-116 p53 Agonism Beta-lactamase Assay, Ratio, Phase 3 (AID 2283596; active = hit-call score of the fitted dose curve at least 0.9, where 1 is the maximum). The method in brief:
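HCT116 p53-bla cells (4000/well) given compound in DMSO (217-fold dilution) after 5 h, incubated 16 h at 37C. CCF4-AM substrate 2 h at room temperature; 460/530 nm emission ratio, gain fitted against DMSO.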

Experiment [20] shares this target. Kind of experiment: TOX21_p53_BLA_p4_ratio: Tox21 HCT-116 p53 Agonism Beta-lactamase Assay, Ratio, Phase 4 (AID 2283601; active = hit-call score of the fitted dose curve at least 0.9, where 1 is the maximum). Put shortly: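 Signal is the blue/green (460nm/530nm) ratio of cleaved versus uncleaved CCF4-AM substrate, read after 2 h substrate loading. Cells were HCT116 carrying the p53-responsive beta-lactamase reporter, dosed 16 h at 37C, 5% CO2; CellTiter-Glo measured in parallel.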

Inconclusive results are not listed. More than one record can exist for a structure, and the calls need not agree. Calls of active or inactive are those of the source. Rule for the calls, unless noted: active = hit-call score of the fitted dose curve at least 0.9, where 1 is the maximum; inactive = score below 0.9.

Chain of human Peroxisome Proliferator-activated Receptor delta (PPARd), PPARD (gene 5467) (Q03181 whole entry, looked up): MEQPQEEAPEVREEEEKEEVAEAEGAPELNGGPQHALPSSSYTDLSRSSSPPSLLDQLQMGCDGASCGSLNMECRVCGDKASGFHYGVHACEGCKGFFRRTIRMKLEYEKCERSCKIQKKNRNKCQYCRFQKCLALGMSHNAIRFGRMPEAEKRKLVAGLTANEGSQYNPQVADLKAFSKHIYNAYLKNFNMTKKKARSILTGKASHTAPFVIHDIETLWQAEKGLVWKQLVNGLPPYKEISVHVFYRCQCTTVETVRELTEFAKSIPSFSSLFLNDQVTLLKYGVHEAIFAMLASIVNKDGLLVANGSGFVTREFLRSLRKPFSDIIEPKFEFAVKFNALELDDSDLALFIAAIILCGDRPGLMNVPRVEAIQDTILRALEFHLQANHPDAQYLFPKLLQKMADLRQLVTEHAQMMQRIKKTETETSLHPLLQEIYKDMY
Chain of Signal transducer and activator of transcription 3 (Homo sapiens) (P40763 whole entry, looked up): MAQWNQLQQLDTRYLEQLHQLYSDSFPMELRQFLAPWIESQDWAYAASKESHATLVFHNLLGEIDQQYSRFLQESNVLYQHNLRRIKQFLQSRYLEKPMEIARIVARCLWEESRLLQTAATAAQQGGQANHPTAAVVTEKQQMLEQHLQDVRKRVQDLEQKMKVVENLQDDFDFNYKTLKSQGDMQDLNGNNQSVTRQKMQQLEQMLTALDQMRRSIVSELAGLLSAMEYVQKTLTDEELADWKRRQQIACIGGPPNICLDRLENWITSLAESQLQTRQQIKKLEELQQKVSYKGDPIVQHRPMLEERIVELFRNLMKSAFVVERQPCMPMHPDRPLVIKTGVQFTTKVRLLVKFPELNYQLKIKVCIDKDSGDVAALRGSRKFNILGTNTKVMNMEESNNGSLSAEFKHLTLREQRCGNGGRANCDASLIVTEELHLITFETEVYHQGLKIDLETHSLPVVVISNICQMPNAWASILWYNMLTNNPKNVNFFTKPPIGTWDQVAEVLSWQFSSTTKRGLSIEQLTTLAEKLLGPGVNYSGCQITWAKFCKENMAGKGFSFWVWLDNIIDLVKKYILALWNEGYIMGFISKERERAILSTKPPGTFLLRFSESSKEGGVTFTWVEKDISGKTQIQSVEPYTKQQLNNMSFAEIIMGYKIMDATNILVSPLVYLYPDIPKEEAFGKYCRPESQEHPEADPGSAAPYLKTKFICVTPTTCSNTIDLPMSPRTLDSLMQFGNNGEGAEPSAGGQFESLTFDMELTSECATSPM
Chain of Oxysterols receptor LXR-beta (Homo sapiens) (P55055 whole entry, looked up, the tested form may be a part): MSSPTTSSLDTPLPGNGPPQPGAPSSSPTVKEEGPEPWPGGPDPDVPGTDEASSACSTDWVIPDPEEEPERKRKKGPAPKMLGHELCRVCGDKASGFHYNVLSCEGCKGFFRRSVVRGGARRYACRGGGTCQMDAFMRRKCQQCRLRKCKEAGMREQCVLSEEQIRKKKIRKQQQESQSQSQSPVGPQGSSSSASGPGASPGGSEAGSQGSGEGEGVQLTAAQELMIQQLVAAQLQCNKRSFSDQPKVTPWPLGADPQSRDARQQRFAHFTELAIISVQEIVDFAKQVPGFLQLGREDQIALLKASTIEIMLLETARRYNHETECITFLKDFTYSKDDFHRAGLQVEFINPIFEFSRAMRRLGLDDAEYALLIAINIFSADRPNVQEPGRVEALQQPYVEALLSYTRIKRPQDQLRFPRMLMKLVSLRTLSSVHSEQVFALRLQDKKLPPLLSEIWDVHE
Chain of human Retinoid X Receptor beta (RXRb), RXRB (gene 6257) (P28702 whole entry, looked up): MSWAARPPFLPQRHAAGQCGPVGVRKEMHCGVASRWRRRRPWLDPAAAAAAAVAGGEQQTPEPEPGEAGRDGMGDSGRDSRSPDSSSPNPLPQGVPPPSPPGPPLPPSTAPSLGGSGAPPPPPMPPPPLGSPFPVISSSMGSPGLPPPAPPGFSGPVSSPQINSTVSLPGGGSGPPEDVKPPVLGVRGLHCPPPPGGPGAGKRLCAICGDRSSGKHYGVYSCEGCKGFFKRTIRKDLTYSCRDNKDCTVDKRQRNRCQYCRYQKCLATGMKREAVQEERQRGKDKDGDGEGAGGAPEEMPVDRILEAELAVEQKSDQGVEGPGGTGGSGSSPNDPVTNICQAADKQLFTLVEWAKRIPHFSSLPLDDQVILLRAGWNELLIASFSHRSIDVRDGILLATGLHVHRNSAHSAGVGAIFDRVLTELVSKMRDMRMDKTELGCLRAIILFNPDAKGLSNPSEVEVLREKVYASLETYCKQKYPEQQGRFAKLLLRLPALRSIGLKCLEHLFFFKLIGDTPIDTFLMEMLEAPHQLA
Chain of human Peroxisome Proliferator-activated Receptor alpha (PPARa), PPARA (gene 5465) (Q07869 whole entry, looked up, the tested form may be a part): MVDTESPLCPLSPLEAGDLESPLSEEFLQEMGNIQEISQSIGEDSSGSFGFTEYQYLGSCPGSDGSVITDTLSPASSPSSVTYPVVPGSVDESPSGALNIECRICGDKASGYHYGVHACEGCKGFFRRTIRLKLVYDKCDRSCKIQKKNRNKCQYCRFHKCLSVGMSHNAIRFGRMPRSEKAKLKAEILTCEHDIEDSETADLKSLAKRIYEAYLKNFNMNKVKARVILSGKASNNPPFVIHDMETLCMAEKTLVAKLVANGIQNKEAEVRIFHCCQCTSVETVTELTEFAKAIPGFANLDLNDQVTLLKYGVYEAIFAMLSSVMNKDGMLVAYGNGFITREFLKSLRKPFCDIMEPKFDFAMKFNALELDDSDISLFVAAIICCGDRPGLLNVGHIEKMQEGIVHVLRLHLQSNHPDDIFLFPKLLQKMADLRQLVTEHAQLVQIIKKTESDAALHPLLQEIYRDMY
Chain of Hypoxia-inducible factor 1-alpha (Homo sapiens) (Q16665 whole entry, looked up, the tested form may be a part): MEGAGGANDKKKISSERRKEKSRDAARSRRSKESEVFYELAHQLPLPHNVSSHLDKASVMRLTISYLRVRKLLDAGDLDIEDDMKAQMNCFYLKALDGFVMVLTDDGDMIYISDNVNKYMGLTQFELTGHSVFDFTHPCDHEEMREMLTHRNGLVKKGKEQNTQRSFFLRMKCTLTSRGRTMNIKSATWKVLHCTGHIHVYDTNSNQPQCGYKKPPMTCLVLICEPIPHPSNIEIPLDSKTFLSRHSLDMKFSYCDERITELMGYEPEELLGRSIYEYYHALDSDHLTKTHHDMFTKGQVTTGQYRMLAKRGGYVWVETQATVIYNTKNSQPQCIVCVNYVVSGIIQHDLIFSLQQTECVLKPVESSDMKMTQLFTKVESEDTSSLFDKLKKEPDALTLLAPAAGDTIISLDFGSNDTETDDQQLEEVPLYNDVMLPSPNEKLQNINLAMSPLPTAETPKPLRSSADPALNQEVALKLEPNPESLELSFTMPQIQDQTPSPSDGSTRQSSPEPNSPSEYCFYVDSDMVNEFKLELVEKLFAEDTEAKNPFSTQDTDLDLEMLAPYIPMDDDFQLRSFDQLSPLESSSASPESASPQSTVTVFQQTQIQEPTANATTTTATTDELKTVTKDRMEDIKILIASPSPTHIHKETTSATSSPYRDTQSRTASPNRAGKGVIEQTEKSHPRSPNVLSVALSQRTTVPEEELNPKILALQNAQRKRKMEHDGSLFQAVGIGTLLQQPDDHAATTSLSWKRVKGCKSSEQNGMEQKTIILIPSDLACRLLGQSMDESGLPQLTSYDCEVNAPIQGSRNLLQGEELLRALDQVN
Chain of Retinoic acid receptor RXR-alpha (Homo sapiens) (P19793 whole entry, looked up, the tested form may be a part): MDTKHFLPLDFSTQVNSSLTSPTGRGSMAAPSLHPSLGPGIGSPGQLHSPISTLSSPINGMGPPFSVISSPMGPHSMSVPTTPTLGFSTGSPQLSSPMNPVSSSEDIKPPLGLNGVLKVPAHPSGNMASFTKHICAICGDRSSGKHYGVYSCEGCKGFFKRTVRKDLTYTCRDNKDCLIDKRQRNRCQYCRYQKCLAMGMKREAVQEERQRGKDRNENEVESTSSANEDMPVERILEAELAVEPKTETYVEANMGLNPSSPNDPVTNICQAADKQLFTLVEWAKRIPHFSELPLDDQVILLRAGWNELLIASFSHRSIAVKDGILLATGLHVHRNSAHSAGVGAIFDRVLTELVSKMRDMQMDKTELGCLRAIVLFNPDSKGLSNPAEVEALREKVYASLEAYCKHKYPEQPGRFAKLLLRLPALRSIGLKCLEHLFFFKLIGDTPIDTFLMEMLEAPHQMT
Chain of Cellular tumor antigen p53 (Homo sapiens) (P04637 whole entry, looked up): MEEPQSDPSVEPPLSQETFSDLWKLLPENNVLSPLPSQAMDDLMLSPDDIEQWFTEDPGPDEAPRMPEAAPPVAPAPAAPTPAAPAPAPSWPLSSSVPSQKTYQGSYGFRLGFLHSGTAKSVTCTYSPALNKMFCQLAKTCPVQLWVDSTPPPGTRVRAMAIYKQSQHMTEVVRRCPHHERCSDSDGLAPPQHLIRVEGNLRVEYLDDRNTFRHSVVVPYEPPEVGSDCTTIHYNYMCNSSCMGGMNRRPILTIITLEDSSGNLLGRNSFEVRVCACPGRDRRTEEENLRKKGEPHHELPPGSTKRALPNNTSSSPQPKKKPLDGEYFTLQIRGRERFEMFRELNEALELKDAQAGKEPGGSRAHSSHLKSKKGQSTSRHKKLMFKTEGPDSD

Usually AC50 stands for the concentration giving half of the maximal activity seen. On to `C=CCc1ccc(OC(=O)Cc2ccccc2)c(OC)c1`, for which the result in [1], in [2], in [3], in experiment [4], in experiment [5] and in experiment [6] was inactive. Besides, the molecule was called inactive in experiment [7], in experiment [9], in experiment [10], in experiment [11] and in [12]. Further, in [8], the AC50 is 114 µM (active).

Take `CN(N=O)c1ccccc1`: the call in [1], in experiment [3], in experiment [13], in experiment [14], in experiment [5] and in experiment [15] was inactive. Further, the molecule was classed as inactive in [6], in [16], in experiment [7], in experiment [8] and in experiment [17].

Turning to `C[N+](C)(C)CC(=O)[O-]`, the call in experiment [1], in experiment [2], in experiment [4], in experiment [13], in experiment [15] and in experiment [6] was inactive. Besides, the result in [7], in experiment [17], in experiment [9], in experiment [10] and in experiment [11] was inactive.

`COc1ccc(CO)cc1`: the molecule was classed as inactive in [1], in experiment [2], in experiment [3], in [4], in experiment [14] and in experiment [15]. The molecule was called inactive in experiment [16], in [7], in experiment [17], in [9], in [10] and in experiment [11]. Besides, the result in [12] and in experiment [18] was inactive.

Turning to `CC(C)c1ccc(O)cc1`, the molecule was classed as inactive in experiment [1], in experiment [2], in experiment [3], in [4], in experiment [14] and in experiment [5]. Also, the molecule was called inactive in [6], in [16], in experiment [7], in [8], in experiment [17] and in experiment [9]. The molecule was classed as inactive in [10], in experiment [19], in [18] and in experiment [20]. The AC50 in [11] was 74.9 µM (active).

For `O=[N+]([O-])c1cc([N+](=O)[O-])c2ccccc2c1`, the molecule was called inactive in experiment [2], in experiment [3], in [4], in [13], in [5] and in [15]. For the same molecule, the molecule was classed as inactive in [6], in [16], in [7], in [8], in experiment [17] and in experiment [10]. For the same molecule, the call in [11], in experiment [12], in [19], in experiment [18] and in experiment [20] was inactive.

Turning to `CCN(CC)C(=S)S`, in [1], the AC50 was 65.5 µM (active). The outcome in experiment [2], in [3], in experiment [4], in experiment [13], in experiment [14] and in [15] was inactive. For the same molecule, the molecule was called inactive in experiment [16], in experiment [7], in experiment [8], in experiment [9], in [10] and in experiment [11].

`CC(C)COP(=O)(OCC(C)C)OCC(C)C`: the molecule was classed as inactive in experiment [1], in experiment [3], in experiment [4], in experiment [13], in experiment [14] and in [15]. Further, the molecule was classed as inactive in [6], in experiment [7], in experiment [8], in experiment [11], in experiment [12] and in experiment [19]. For the same molecule, the result in [18] and in experiment [20] was inactive.

For `CC1OC(C)OC(C)O1` (stereo unspecified), the molecule was classed as inactive in [1], in [13], in experiment [14], in experiment [15], in experiment [8] and in [9]. Besides, the call in experiment [10], in experiment [12], in experiment [19], in [18] and in experiment [20] was inactive. In addition, in experiment [19], the AC50 is 34.1 µM (active).

The values are drawn from PubChem BioAssay (EPA / NIEHS).
